From the supplement of paper PMC10681739

Columns and labels:
ETS1 [1] = target: T1, ETS1 (UniProt P14921); experiment: ETS1 binding intensity (PBM fluorescence), ETS1 alone (arbitrary fluorescence units); higher = stronger binding; settings: ETS1 concentration 1 nM; RUNX1 concentration 0 nM
T1 sequence: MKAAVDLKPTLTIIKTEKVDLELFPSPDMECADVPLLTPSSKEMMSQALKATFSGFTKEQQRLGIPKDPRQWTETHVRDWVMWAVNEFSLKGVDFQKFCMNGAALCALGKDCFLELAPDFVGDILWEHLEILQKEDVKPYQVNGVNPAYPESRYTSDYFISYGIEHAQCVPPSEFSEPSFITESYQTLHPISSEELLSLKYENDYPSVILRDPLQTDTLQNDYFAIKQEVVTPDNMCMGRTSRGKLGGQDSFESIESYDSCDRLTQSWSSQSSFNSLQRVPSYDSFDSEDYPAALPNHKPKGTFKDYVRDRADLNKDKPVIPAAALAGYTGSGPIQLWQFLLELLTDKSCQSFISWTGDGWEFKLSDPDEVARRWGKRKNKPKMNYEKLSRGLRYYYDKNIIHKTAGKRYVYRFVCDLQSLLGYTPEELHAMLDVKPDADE

ETS1 [2] = target: T1, ETS1; experiment: ETS1 binding intensity (PBM fluorescence) in presence of RUNX1, normalised to ETS1-only experiment (arbitrary fluorescence units); higher = stronger binding; settings: ETS1 concentration 1 nM; RUNX1 concentration 25 nM
ETS1 [3] = target: T1, ETS1; experiment: TF binding intensity (PBM fluorescence), negative control probe (arbitrary fluorescence units); higher = stronger binding
Protocol: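 gcPBM negative-control 36-bp genomic probes lacking TF binding sites. Each was incubated with recombinant human ETS1 or RUNX1 alone and detected by antibody fluorescence. Values are medians over replicate spots (4 spots for the ETS1-RUNX1 arrays, 3 for the ETS1-ETS1 array). The probes sit in constant array flanks that are not printed.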

CAGAGGAGGAAGAGGAAGCCACAGCGATAGGGTCAC
ETS1 binding intensity (ETS1 [1]): 522 | ETS1 binding intensity (ETS1 [2]): 520

CCTGTCTGCTTCCGCCCGGCTTCGGCCCACAGTCAA
ETS1 binding intensity (ETS1 [1]): 511 | ETS1 binding intensity (ETS1 [2]): 441

TGGCTGTTCAGCCTTCCGCTTGTGGCTCCACCCCCG
ETS1 binding intensity (ETS1 [1]): 594 | ETS1 binding intensity (ETS1 [2]): 493

AGAACAGGATGTTCTGAGTACAGCATGAACCTCAAA
ETS1 binding intensity (ETS1 [1]): 1280 | ETS1 binding intensity (ETS1 [2]): 1210

ACACCGCTCAGGAAGACAAAGCCACACCTCACACCG
ETS1 binding intensity (ETS1 [1]): 457 | ETS1 binding intensity (ETS1 [2]): 356

TGGCTGGGCAGGAAGGCCTGTGGCTTACGGTTCCTG
ETS1 binding intensity (ETS1 [1]): 551 | ETS1 binding intensity (ETS1 [2]): 651

CTACATGTTTCACAGGAAGGTGGTCACCAGGAGGCA
ETS1 binding intensity (ETS1 [1]): 782 | ETS1 binding intensity (ETS1 [2]): 821

GAGGAAAAAGGAAACAGAAACTCCGCAACTTGCGCC
ETS1 binding intensity (ETS1 [1]): 503 | ETS1 binding intensity (ETS1 [2]): 411

GCAGGAAATGACGTCAGACCTCACTGCGGGTCTGAG
ETS1 binding intensity (ETS1 [1]): 853 | ETS1 binding intensity (ETS1 [2]): 1010

GAAGTGATGTTAGACGGATGTGGGTGGTGCCTCCGG
ETS1 binding intensity (ETS1 [1]): 1620 | ETS1 binding intensity (ETS1 [2]): 2790

GTCGGGAAGTAGGCGGGGTGACGTGTGGTTGACGAG
ETS1 binding intensity (ETS1 [1]): 426 | ETS1 binding intensity (ETS1 [2]): 546

CCTCTCAACAGCATTTCCTGGTGGTCAGATATCTGA
ETS1 binding intensity (ETS1 [1]): 580 | ETS1 binding intensity (ETS1 [2]): 587

GACCCATTTCCTGGCTCAGGAGCCCACAGCCCTGGG
ETS1 binding intensity (ETS1 [1]): 464 | ETS1 binding intensity (ETS1 [2]): 404

TCTGAGAATGCAGGATATGTGTGTGGTCTCTAGTCA
ETS1 binding intensity (ETS1 [1]): 1240 | ETS1 binding intensity (ETS1 [2]): 1510

CTGCTTCGGCCCGGCTTCCGCCCACAGTCAACTGCC
ETS1 binding intensity (ETS1 [1]): 825 | ETS1 binding intensity (ETS1 [2]): 694

GCGCGCTTCCGCCTTCATGCTAGCAACGCCCGCAGT
ETS1 binding intensity (ETS1 [1]): 566 | ETS1 binding intensity (ETS1 [2]): 560

TAACGCGAGAACTTCCTGCGGGCCACGCCCTCTTTC
ETS1 binding intensity (ETS1 [1]): 571 | ETS1 binding intensity (ETS1 [2]): 462

AGCACGCCGGGAAATGGAGTCTCAGGTGGTTTTTAA
ETS1 binding intensity (ETS1 [1]): 443 | ETS1 binding intensity (ETS1 [2]): 364

TGCCGGAAGCCCGCCAGGCACAGGACCCGCAGGGGT
ETS1 binding intensity (ETS1 [1]): 588 | ETS1 binding intensity (ETS1 [2]): 545

TTCTGGACATGCTTCCTGTGGCTTCTCTCCTGCGCT
ETS1 binding intensity (ETS1 [1]): 845 | ETS1 binding intensity (ETS1 [2]): 598

TAACTTGAACTTCCTTTTGACCACCTGTACGGTATA
ETS1 binding intensity (ETS1 [1]): 497 | ETS1 binding intensity (ETS1 [2]): 462

ACAGTTTCCTTGCTGTGATGTCAGCCCCCGCCGCAG
ETS1 binding intensity (ETS1 [1]): 709 | ETS1 binding intensity (ETS1 [2]): 682

TGAATCATCCTGAGTTACCCGTTCTGTAACCGCCCC
ETS1 binding intensity (ETS1 [1]): 490 | ETS1 binding intensity (ETS1 [2]): 517

GTGCAGGCAATGAGGATGTTGTGGGGGAGACAGGGA
ETS1 binding intensity (ETS1 [1]): 746 | ETS1 binding intensity (ETS1 [2]): 732

TCGCTTCCTGCTCCACTTCTCGGCGCCCACATCTCC
ETS1 binding intensity (ETS1 [1]): 514 | ETS1 binding intensity (ETS1 [2]): 523

CATGGTGGTGACGCAGGATGTGGTGGTGGTGTAGAA
ETS1 binding intensity (ETS1 [1]): 2600 | ETS1 binding intensity (ETS1 [2]): 5340

TTGCTAGAGGAAGCGCTGCCCCGGCAGCCGCAGCCA
ETS1 binding intensity (ETS1 [1]): 524 | ETS1 binding intensity (ETS1 [2]): 596

GAGCAACCAGGAAGAGCTTTGGCTGTGGGCTAAGAT
ETS1 binding intensity (ETS1 [1]): 511 | ETS1 binding intensity (ETS1 [2]): 441

TGAAGGAGCGGAAGGGTTGCTTGCAGACCGCACGGT
ETS1 binding intensity (ETS1 [1]): 574 | ETS1 binding intensity (ETS1 [2]): 1360

GTGACCCAATACTTCCTGCCACAATACTGAGAACTC
ETS1 binding intensity (ETS1 [1]): 841 | ETS1 binding intensity (ETS1 [2]): 702

TCAAGAGGGTGTGGAGGAAGTGGGTTACAAGCACTT
ETS1 binding intensity (ETS1 [1]): 1450 | ETS1 binding intensity (ETS1 [2]): 1940

GCGATACGAGACTTCCTGCGGGCTCGTGACATCAGC
ETS1 binding intensity (ETS1 [1]): 518 | ETS1 binding intensity (ETS1 [2]): 650

TTCATCTACTTCCCGCCACACCCACAGAGAAGCCCA
ETS1 binding intensity (ETS1 [1]): 469 | ETS1 binding intensity (ETS1 [2]): 377

ACGGACAGAATTTCCTCCCCCGTCACCACAGCGACC
ETS1 binding intensity (ETS1 [1]): 686 | ETS1 binding intensity (ETS1 [2]): 728

GCACCGTCCCAGCATCCGGACACCACAGCGGCCCTT
ETS1 binding intensity (ETS1 [1]): 602 | ETS1 binding intensity (ETS1 [2]): 530

GAACATGGTCTCCGCTTCCGCCGCAACCTCGGCCTT
ETS1 binding intensity (ETS1 [1]): 525 | ETS1 binding intensity (ETS1 [2]): 744

TGGTCCACCCGGCGGAACTCGCGGTCCCGGCAGGCA
ETS1 binding intensity (ETS1 [1]): 520 | ETS1 binding intensity (ETS1 [2]): 397

GAAAGCACGTGTTTCCTGCGGCTGCACCCCAGCACC
ETS1 binding intensity (ETS1 [1]): 479 | ETS1 binding intensity (ETS1 [2]): 386

AAGATGCCCCCTTCCGCTGGAAAGCGGTAATGCCCA
ETS1 binding intensity (ETS1 [1]): 724 | ETS1 binding intensity (ETS1 [2]): 705

ACAGGAAGTCAGCTGAGTACCGAGCAAGCCGCATGC
ETS1 binding intensity (ETS1 [1]): 1770 | ETS1 binding intensity (ETS1 [2]): 2090

CAAAGGGGAACGAGGAAACCGCCAGGGGCGGGGCGG
ETS1 binding intensity (ETS1 [1]): 485 | ETS1 binding intensity (ETS1 [2]): 475

CTGACAGCTTCCGCACAAAGCGCGGTCTATTTCTCC
ETS1 binding intensity (ETS1 [1]): 405 | ETS1 binding intensity (ETS1 [2]): 544

CCATTTCCTGATTCTAATGTTCATCAACCACTTTTG
ETS1 binding intensity (ETS1 [1]): 504 | ETS1 binding intensity (ETS1 [2]): 397

AAGCCCTAGAGGAAATTAGTACGTAACCACCTTCTG
ETS1 binding intensity (ETS1 [1]): 540 | ETS1 binding intensity (ETS1 [2]): 844

GCTTACGTCACGTCCGGCGCCTGCGGCCCACCCCTC
ETS1 binding intensity (ETS1 [1]): 592 | ETS1 binding intensity (ETS1 [2]): 506

AACACTATTTCCTTTCTTGCTGCCCACATTTTAACA
ETS1 binding intensity (ETS1 [1]): 520 | ETS1 binding intensity (ETS1 [2]): 447

TGGGATTCTCACTTCCGATCAGCGGTCCTGAACCCG
ETS1 binding intensity (ETS1 [1]): 707 | ETS1 binding intensity (ETS1 [2]): 622

AAAGGGCAGACTTCCCTGCCCACATCTCTGCTCCTG
ETS1 binding intensity (ETS1 [1]): 462 | ETS1 binding intensity (ETS1 [2]): 359

ACAGGTTCAGGAAGCGGCCGTGGTTGTTAGTGGTGT
ETS1 binding intensity (ETS1 [1]): 718 | ETS1 binding intensity (ETS1 [2]): 639

GCCACACCCCCTTCCTGTTGTGTGTGGGGATTCATG
ETS1 binding intensity (ETS1 [1]): 744 | ETS1 binding intensity (ETS1 [2]): 696

TCTCTCTACGGAAGCTGGTAGGGCTGTGGGTGCTTC
ETS1 binding intensity (ETS1 [1]): 729 | ETS1 binding intensity (ETS1 [2]): 810

CTCGGCGCGACGGATATTCCCGTGACCGCCGGGTTC
ETS1 binding intensity (ETS1 [1]): 672 | ETS1 binding intensity (ETS1 [2]): 920

GTAAAAGGAAGTAAAGGCTTGGCCGGGCGCGGTGGC
ETS1 binding intensity (ETS1 [1]): 569 | ETS1 binding intensity (ETS1 [2]): 411

TTCTCTGATTTTCCTTCCGCTCCCACAGCCTCTCCC
ETS1 binding intensity (ETS1 [1]): 697 | ETS1 binding intensity (ETS1 [2]): 612

TAAAGCGGAAGGGGCCGGCTCTGCGGCCTGGCCGCT
ETS1 binding intensity (ETS1 [1]): 553 | ETS1 binding intensity (ETS1 [2]): 770

GGGCAGGTGCGGATGCCGAGGAGAGTGGTCACCTCG
ETS1 binding intensity (ETS1 [1]): 449 | ETS1 binding intensity (ETS1 [2]): 435

AGCGCTTCCCCTTCCGCTGCCGCAGCCGCCGCCTCC
ETS1 binding intensity (ETS1 [1]): 498 | ETS1 binding intensity (ETS1 [2]): 466

CGCCGGTCCCATATCCTTTCTGCGGGGTGAGCAGCA
ETS1 binding intensity (ETS1 [1]): 465 | ETS1 binding intensity (ETS1 [2]): 431

TAGGTTAGAATAAGAGGAAACCTCAAACCAGAACCC
ETS1 binding intensity (ETS1 [1]): 579 | ETS1 binding intensity (ETS1 [2]): 991

CCAAAAAGGAAGGAAACCAGAAAGCCACAGAATGGT
ETS1 binding intensity (ETS1 [1]): 487 | ETS1 binding intensity (ETS1 [2]): 1200

GCAGGCGTGCGCTTCCGCTCCAACCCGCGCACTTCG
ETS1 binding intensity (ETS1 [1]): 1110 | ETS1 binding intensity (ETS1 [2]): 1100

GGGGAAGAGGAAGCTGTGTCCGCGGTGCAAGGGGTT
ETS1 binding intensity (ETS1 [1]): 533 | ETS1 binding intensity (ETS1 [2]): 542

GCTGTCCATTTCCGAGATGTTAATGCGGGATCTTGC
ETS1 binding intensity (ETS1 [1]): 408 | ETS1 binding intensity (ETS1 [2]): 628

GAATCACCATTTCCTCACTCCCACACAACCATGTTG
ETS1 binding intensity (ETS1 [1]): 485 | ETS1 binding intensity (ETS1 [2]): 417

TTACACCCAAGGGATGTTGTTTGTGGGGGGCGGGGT
ETS1 binding intensity (ETS1 [1]): 445 | ETS1 binding intensity (ETS1 [2]): 490

CCAGGGGCACACCGGAACCCACACCTGAAATCACAG
ETS1 binding intensity (ETS1 [1]): 647 | ETS1 binding intensity (ETS1 [2]): 739

CGGGCCCGACGGAAACCATGTTTGTGGCTCGCAGCA
ETS1 binding intensity (ETS1 [1]): 744 | ETS1 binding intensity (ETS1 [2]): 699

GTGCAGGCCGGAAGGAAAAGGGTTGTGGGGCTCATT
ETS1 binding intensity (ETS1 [1]): 1180 | ETS1 binding intensity (ETS1 [2]): 1420

ACCTTCCTTCCTGCCTCCCTTGTGGCTCCAGTCCAC
ETS1 binding intensity (ETS1 [1]): 552 | ETS1 binding intensity (ETS1 [2]): 312

GTCTTGTTACTGGAGTGTGATAGCACCTAATAATAT (protein concentration 10 nM)
TF binding intensity (ETS1 [3]): 150

CTGGATTTCTGTACTTTGGTTGGCTTATATTACATC (protein concentration 10 nM)
TF binding intensity (ETS1 [3]): 171
